Cruzain inh noDet – blocks cruzain activity in detergent-free assay; purified cruzain, Z-FR-AMC fluorescence, no detergent; AID 1476; P25779; 2.3% of 200,000 active; Potency, µM, for the others: max response, negative = inhibition, hits mostly inhibitors;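 also: plate controls were enzyme without inhibitor for no effect and buffer without enzyme for full effect; nearly all actives have a fitted effect of over 40% in size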
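Purified cruzain at 1.5 nM, pre-incubated 15 min with compound at room temperature in 100 mM sodium acetate pH 5.5, 5 mM DTT, 0.00005% Triton X-100. Reaction started with 2 uM Z-FR-AMC; AMC fluorescence increase over 60 s gives rate.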
Cruzain inh Det – inhibitors of Trypanosoma cruzi cruzain with detergent | Potency, µM, for inactives: max response, negative = inhibition, hits mostly inhibitors | 0.43% of 200,000 active | purified cruzain, Z-FR-AMC fluorescence, 0.01% Triton | P25779;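 also: plate controls were neutral wells for no effect and buffer without enzyme for full effect; nearly all actives have a fitted effect of over 40% in size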
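Enzyme 1.5 nM, Z-FR-AMC 2 uM, NaOAc 100 mM pH 5.5, DTT 5 mM, Triton X-100 0.01%; 15 min RT compound preincubation; kinetic ex360/em450, 60 s delta.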
Papain counter – papain (Carica papaya) inhibition counter-screen; shares compounds with Cruzain inh Det; 41% of 410 active; purified papain, Z-FR-AMC fluorescence cleavage; Potency, µM, inactives show max response, negative = inhibition, usual class: inhibitors;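 also: 0% = no-compound wells and -100% = no-enzyme wells; nearly all actives have a fitted effect of over 35% in size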
Target sequence (P00784 whole entry, looked up): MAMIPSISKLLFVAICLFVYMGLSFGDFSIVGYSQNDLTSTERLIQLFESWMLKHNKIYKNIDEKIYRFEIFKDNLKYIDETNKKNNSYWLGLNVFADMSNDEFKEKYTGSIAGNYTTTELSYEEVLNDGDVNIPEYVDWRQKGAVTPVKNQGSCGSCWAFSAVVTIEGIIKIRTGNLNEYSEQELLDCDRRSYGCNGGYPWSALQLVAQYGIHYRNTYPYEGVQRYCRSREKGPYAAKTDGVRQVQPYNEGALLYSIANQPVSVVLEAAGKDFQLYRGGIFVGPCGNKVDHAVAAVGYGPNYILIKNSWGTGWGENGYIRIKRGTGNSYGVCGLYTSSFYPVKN
* = called active by the depositor; ? = inconclusive; nt = no result given. Rows were chosen to be rich in hits. Some 2.6% of all compounds tested hit in one or more screens of this group. Calls follow the shape of the dose curve; as a rule, active = well fitted curve in the direction sought with a large enough effect; inconclusive = small, poorly fitted or top-dose-only effect, or another doubt; inactive = no such curve, though single readings can be large; an effect the other way counts as inactive or inconclusive. Potency is read from the fitted curve at half-maximal effect.

SMILES | Cruzain inh noDet | Cruzain inh Det | Papain counter
Cc1ccc(NC(=O)/C=C/c2ccc3c(c2)OCO3)cc1S(=O)(=O)N1CCOCC1 | 20µM* | 12.6µM* | -11.4%
O=C(NCCCc1nc2ccccc2n1CCCOc1ccccc1)C1CCCCC1 | nt | nt | 10.1%
CN(C)CCCc1c2ccccc2nc2ccc(Cl)cc12 | 3.4% | -2.1% | nt
CC1CCCCN1C(=O)CSc1nc2ccccc2nc1Cc1ccc(Cl)cc1 (stereo not drawn) | -5.5% | -1.7% | nt
COc1ccc(/C=N/NC(=O)c2ccc(Br)cc2)cc1Cn1cc(Cl)cn1 | ? | -5.3% | -58.5%
Cc1ccc(OCCCn2c(CCNC(=O)C3CCCCC3)nc3ccccc32)cc1 | nt | nt | 25.1µM*
CCSc1nnc(NC(=O)c2csc3c2CCCC3)s1 | ? | 3.0% | nt
O=C(Nc1ccc(Cl)c(S(=O)(=O)Nc2ccccc2Cl)c1)c1cccs1 | -24.0% | -4.7% | nt
Cc1cccc(NC(=O)/C(C#N)=C/c2ccc(C)o2)c1 | 2.4% | -8.6% | nt
CCOc1ccc(CNCc2c(C(=O)O)n(Cc3ccccc3F)c3cc(OC)ccc23)cc1 | 3.1% | -2.3% | nt
O=c1n(Cc2ccc(Cl)cc2)c2ccccc2c2nc(-c3ccccc3)nn12 | -2.4% | -1.0% | nt
O=C(O)CCCSc1nc2ccccc2s1 | -0.5% | 1.3% | nt
COc1ccc(-c2c(C)c3ccc(O)c(CN4CCCC4)c3oc2=O)cc1 | 3.4% | -6.1% | nt
CC(=O)c1c(C)[nH]c(C(=O)COC(=O)CNS(=O)(=O)c2ccccc2)c1C | -24.3% | -16.9% | nt
CN1/C(=C\C(=O)Nc2ccc(Cl)cc2)C(C)(C)c2ccccc21 | -1.7% | -8.7% | nt
COc1cc(C2C=C(C34CC5CC(CC(C5)C3)C4)NC(=S)N2)cc(OC)c1OC (stereo not drawn) | ? | 1.2% | nt
CCOc1ccc(CCNC(=O)Cn2c(C)c3cnn(-c4ccccc4)c(=O)c3c2C)cc1 | 8.8% | -5.0% | nt
CCOC(=O)Cc1ccc(NC(=O)Nc2cccc(OCc3cc(=O)n4cc(C)ccc4n3)c2)cc1 | -10.8% | 3.9% | nt
COc1ccc(C(=O)C(C)OC(=O)CNC(=O)C2CCCCC2)cc1 (stereo not drawn) | nt | nt | 11.2µM*
COc1ccc(-c2cc(-c3ccccc3)c(C#N)c(SCC(=O)Nc3ncc(C)s3)n2)cc1 | ? | -3.1% | nt
COc1ccccc1N1CCN(c2csc3ccc(Cl)cc3c2=O)CC1 | -5.2% | -6.2% | nt
Cc1c(C(=O)OC(C)C)sc(NC(=O)C2c3ccccc3Oc3ccccc32)c1C(=O)OC(C)C | ? | -0.5% | nt
CC(=C/c1ccccc1)/C=N/Nc1nc(N2CCCCC2)nc(N2CCCCC2)n1 | -9.5% | -3.6% | nt
O=C(Cn1cnc2sc(-c3ccccc3)cc2c1=O)NCCc1ccccc1 | -22.5% | -1.0% | nt
O=C(NCCc1nc2ccccc2n1CCOc1ccc2ccccc2c1)C1CCCCC1 | nt | nt | -4.7%
SMILES | Cruzain inh noDet | Cruzain inh Det | Papain counter
CC1CCN(C(=O)Cn2c(=O)n(Cc3ccc4c(c3)OCO4)c(=O)c3ccccc32)CC1 | -16.1% | 0.1% | nt
CCN1CC=C2C(C#N)=C(N)C(C#N)(C#N)[C@H](c3cccc(OC)c3OC)[C@H]2C1 | -12.9% | -9.7% | nt
COc1ccc2c(c1)NC(c1ccc(F)cc1)=NC(c1ccc(F)cc1)=N2 | ? | -3.4% | nt
Cc1ccc(N(CC(=O)N/N=C/c2ccc(OC3CSC3)cc2)S(=O)(=O)c2ccccc2)cc1 | ? | -0.8% | nt
CCC(C)c1ccccc1OCCn1c(CCNC(=O)C2CCCCC2)nc2ccccc21 (stereo not drawn) | nt | nt | -11.2%
NC(=S)n1[nH]c(-c2ccc([N+](=O)[O-])cc2)c(N=Nc2ccc(O)cc2)c1=O | 0.631µM* | 0.355µM* | -1.4%
[O-][N+](CCO)(CCO)c1ncnc2nc[nH]c12 | 7.4% | 4.4% | nt
N=C1C(c2nc(-c3ccc(F)cc3)cs2)=C(O)CN1CCCN1CCOCC1 | -0.3% | -6.1% | nt
CCOC(=O)c1ccc(N=Cc2nc3ccccc3n2C)cc1 | 3.9% | -1.1% | nt
C[C@@H](C(=O)O)c1ccc(N2Cc3ccccc3C2=O)cc1 | 7.1% | -0.6% | nt
COc1ccc(Nc2oc(COc3ccc(OC)cc3)nc2C#N)cc1 | -0.1% | -11.8% | nt
CC(C)(C)NCC(O)c1ccccc1Cl (stereo not drawn) | -6.8% | 3.1% | nt
COc1ccccc1-c1nn2c(-c3cc(C)[nH]n3)nnc2s1 | nt | nt | 4.8%
CC(C)c1ccc(NS(=O)(=O)c2ccc3[nH]cc(C(=O)NCCc4ccccc4)c(=O)c3c2)cc1 | 6.7% | 1.5% | nt
CCn1cnc2c(Nc3cc(F)cc(F)c3)nc(C#N)nc21 | nt | nt | 0.3µM*
CSCC[C@H](NC(=O)c1ccc(Cl)c([N+](=O)[O-])c1)c1nc2ccccc2[nH]1 | -8.5% | 14.1µM* | nt
NCCC[C@@H](CC(=O)N[C@@H]1CCCC[C@H]1C(=O)N[C@H](CC(=O)N[C@@H](CCC(=O)O)CC(=O)O)Cc1c[nH]c2ccccc12)NC(=O)C[C@H](Cc1ccccc1)NC(=O)[C@@H]1CCCC[C@H]1N | ? | -2.2% | nt

High-throughput results from PubChem BioAssay.
